Most compounds without a hit are left out; they make up all but 4.3% or so of the library.
SMARCA2 act – SMARCA2 function activation, primary screen; MG213 cells, MMTV-luciferase reporter, dexamethasone, overnight; activation, % at 9.1 µM; 370,000 compounds, 1% hits; AID 652017; in the data active means activation above about 7.8%
MITF act – MITF TRPM1 promoter activation in melanoma cells; 300,000 compounds, 0.75% hits; SK-MEL-5 TRPM1-promoter luciferase, 24 h; % of positive control, neutral wells = 0; activation, % at 12.5 µM;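 active means mean activation of at least 80% with every replicate also reaching 80%; inconclusive means mean reaches 80% but some replicate falls short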
Wnt bcat act – activators of Wnt/beta-catenin signaling; Wnt/beta-catenin reporter cell assay, activator, plate reader; activation, % at 9.35 µM; 300,000 compounds, 1.2% hits; in the data active means activation above about 30%, passing the limit was not always enough; inconclusive means no clear call, values can overlap the other calls
esBAF inh – SWI/SNF esBAF complex inhibition. mouse ES cells, Bmi1-luciferase knock-in reporter, 24 h; 100% = twice the neutral-well signal. reporter increase, % at 12.5 µM. 350,000 compounds, 2% hits; in the data active means activation above about 40%; inconclusive means no clear call, values can overlap the other calls;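 further: a rise in the Bmi1 reporter signal indicates esBAF inhibition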
MLL AF4-AF9 inh – blocks AF4 peptide binding to human AF9 | 350,000 compounds, 0.47% hits | inhibition, % at 10 µM | P42568 | AlphaScreen, biotin-AF4 peptide binding to FLAG-AF9;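 active means every replicate reaching a set inhibition limit, whatever the replicate mean, cut at about 25% in these data; inconclusive means mean inhibition reaches that limit but some replicates miss it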
Target sequence (P42568 whole entry, looked up): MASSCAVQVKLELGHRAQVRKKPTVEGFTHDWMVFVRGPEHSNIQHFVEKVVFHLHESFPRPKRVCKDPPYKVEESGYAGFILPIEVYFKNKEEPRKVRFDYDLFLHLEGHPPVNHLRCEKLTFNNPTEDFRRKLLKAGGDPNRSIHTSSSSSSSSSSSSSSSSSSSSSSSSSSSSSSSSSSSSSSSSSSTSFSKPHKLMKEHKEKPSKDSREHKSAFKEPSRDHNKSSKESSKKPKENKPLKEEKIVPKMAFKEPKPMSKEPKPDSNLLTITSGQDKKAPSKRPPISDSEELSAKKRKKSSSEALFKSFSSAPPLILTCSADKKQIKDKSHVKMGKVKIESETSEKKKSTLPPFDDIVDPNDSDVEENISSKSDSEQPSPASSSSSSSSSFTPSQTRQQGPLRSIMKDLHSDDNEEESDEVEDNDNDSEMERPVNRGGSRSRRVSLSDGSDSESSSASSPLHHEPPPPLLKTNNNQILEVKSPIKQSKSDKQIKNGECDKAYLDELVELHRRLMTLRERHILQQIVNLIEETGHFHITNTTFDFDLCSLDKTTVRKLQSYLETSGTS
FGF22 binding – FGF22 (human) thermal shift binding; Q9HCT0; recombinant FGF22 thermal shift, SYPRO orange fluorescence; percent of sucrose octasulfate shift, DMSO zero; activity (Tm shift, normalised), % at 9.99 µM; 340,000 compounds, 1.5% hits;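 active means mean Tm shift, scaled 0 neutral to 100 positive control, at about 1.3% or above, every replicate too, limit read from the data; inconclusive means no clear call, values can overlap the other calls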
Target sequence (Q9HCT0 whole entry, looked up): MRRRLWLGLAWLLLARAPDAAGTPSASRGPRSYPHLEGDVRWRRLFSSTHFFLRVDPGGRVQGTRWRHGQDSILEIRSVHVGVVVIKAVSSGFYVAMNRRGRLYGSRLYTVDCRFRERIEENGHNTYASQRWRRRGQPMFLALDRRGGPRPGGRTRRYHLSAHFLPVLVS
SMARCA2 conf – confirmation of SMARCA2 (BRM) function activators. shares compounds with SMARCA2 act. MG213 cells, MMTV-luciferase with dexamethasone, luminescence, overnight; MG213 cells expressing E1A, Rb sequestered; DMSO wells 0%, reference activator 100%. activation, % at 9.1 µM. 3,500 compounds, 30% hits. AID 652260;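 active means activation above its plate's cutoff, the mean activation of tested wells plus 3 SD, cut at about 7.9% in these data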
VP16 Luc act – counter-screen for SMARCA2 activators: GAL4-VP16 luciferase reporter activation; shares compounds with SMARCA2 act; HEK293 GAL4-VP16 pG5luc reporter, luciferase luminescence; scaled: DMSO wells 0%, SAHA wells 100%; activation, % at 9.1 µM; 3,500 compounds, 41% hits;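 active means activation above the solvent-only control well mean plus 3 SD, averaged across control plates, cut at about 5.2% in these data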
Hits are given with their value; i = inactive; ? = inconclusive; nt = no result shown.

SMILES | SMARCA2 act | MITF act | Wnt bcat act | esBAF inh | MLL AF4-AF9 inh | FGF22 binding | SMARCA2 conf | VP16 Luc act
O=C(/C=C/c1ccco1)NC(=S)Nc1ccc(Cl)cn1 | i | i | i | i | nt | nt | nt | nt
Cc1cc(-c2csc(N)n2)c(C)n1C | i | i | nt | i | nt | nt | nt | nt
CCN(CC)C(=O)c1cnn(-c2ccccc2)c1NC(=O)c1ccco1 | i | i | i | i | i | i | nt | nt
C/C(=N\Nc1nnc2c3ccccc3n(C)c2n1)c1ccc(C)o1 | i | i | i | nt | nt | nt | nt | nt
C[C@H](CO)N1C[C@H](C)[C@H](CN(C)C(=O)C2CCC2)Oc2cc(-c3cccnc3)ccc2S1(=O)=O | nt | nt | nt | i | i | i | nt | nt
CC(C)c1cn(CC[C@@H]2CC[C@H](NC(=O)C3CC3)[C@@H](CO)O2)nn1 | nt | nt | nt | i | i | i | nt | nt
CCS(=O)(=O)N1Cc2ccccc2CC1C(=O)Nc1ccc(F)c(F)c1 (stereo not drawn) | 15 | i | i | i | i | i | i | i
Cc1ccc(C(=O)NCCc2nc3ccccc3[nH]2)cc1[N+](=O)[O-] | 8.6 | i | i | nt | nt | nt | i | i
CO[C@@H]1CN(C)C(=O)c2ccc(NC(=O)c3ccc(-c4ccccc4)cc3)cc2OC[C@@H](C)NC[C@H]1C | nt | nt | nt | nt | i | i | nt | nt
CCCc1cc(=O)n2[nH]c(-c3ccc(Br)cc3)cc2n1 | 8.2 | i | nt | 48.4 | nt | nt | i | 9.2
CCN(CC)c1ccc(Nc2cc3n(c(=O)n2)CCc2cc(OC)c(OC)cc2-3)cc1 | 14 | i | i | nt | i | i | 18 | i
O=C(Nc1ccc(CN2CCOCC2)cc1)c1ccc(Cl)cc1Cl | i | i | i | i | i | i | nt | nt
Cn1c(CN2CCOCC2)nnc1SCC(=O)NCCc1ccccc1 | 8.2 | nt | i | i | nt | nt | i | i
O=c1oc(-c2ccc(O)c(O)c2)cc2cccc(O)c12 | 8.5 | i | i | 64 | i | i | 8.1 | 13
O=C(C[C@@H]1CC[C@@H]2[C@H](COC[C@H](O)CN2C(=O)Nc2ccc(Cl)c(Cl)c2)O1)NC1CCC1 | nt | nt | nt | i | i | i | nt | nt
Cc1cccc(OCc2cc(-c3ccccc3)no2)c1C | 8.9 | i | i | nt | i | i | i | 6.5
Cc1ccc(C(=O)c2cc(C)sc2NC(=O)CN2CCN(C(=O)c3ccco3)CC2)cc1 | 8.8 | nt | i | i | nt | nt | i | i
O=C(C[C@@H]1CC[C@@H](NC(=O)Cc2cccnc2)[C@H](CO)O1)Nc1ccccc1 | nt | nt | nt | nt | i | nt | nt | nt
Cc1nc2c(OCc3ccc(Cl)cc3)cccn2c1N(C)C(=O)CCC1CCCC1 | 8.3 | nt | i | i | i | i | i | i
COC(=O)c1cccc(NC(=O)Cn2cnc3ccccc3c2=O)c1 | 13 | i | i | i | i | i | i | i
O=C(Cc1ccccc1Cl)Nc1cc(S(=O)(=O)N2CCOCC2)ccc1N1CCOCC1 | 8.0 | i | i | i | i | i | i | i
O=C(/C=C/c1ccccc1Cl)NCc1ccccc1 | 11.2 | i | i | 52.8 | nt | nt | i | i
Cc1n[nH]c(=S)n1/N=C/c1ccc(OCc2ccc(Cl)cc2Cl)cc1 | 13 | i | i | nt | nt | nt | i | i
CN(C)c1ccc(Cl)c(NC(N)=S)c1 | 8.2 | nt | i | i | i | i | i | i
Fc1ccc(-c2n[nH]c(=S)n2N=Cc2cccc(OCc3ccccc3)c2)cc1 | 9.9 | nt | nt | nt | nt | nt | i | i
SMILES | SMARCA2 act | MITF act | Wnt bcat act | esBAF inh | MLL AF4-AF9 inh | FGF22 binding | SMARCA2 conf | VP16 Luc act
C[C@H]1CCCCO[C@H](CN(C)C(=O)Cc2ccccc2)[C@@H](C)CN([C@@H](C)CO)C(=O)c2cc(NS(=O)(=O)c3ccc(F)cc3)ccc2O1 | nt | nt | nt | i | nt | i | nt | nt
Cc1ccc(-c2nc(N/N=C/c3ccccc3[N+](=O)[O-])c3ccccc3n2)cc1 | 8.2 | i | nt | i | nt | nt | i | 8.2
CCC(=O)Nc1cc(C(=O)OCC(=O)c2ccccc2)ccc1C | 11 | i | 35 | nt | nt | nt | i | 7.7
N#C/C(=C\c1ccc(OCc2ccc(Br)cc2)cc1)C(=O)Nc1cccc(C(=O)O)c1 | i | i | i | nt | i | i | nt | nt
O=C(NC1CCCCCCC1)c1ccc(Br)cc1 | i | nt | ? | nt | i | i | nt | nt
N#Cc1cc2c(nc1SCc1ccncc1)CCC2 | 11.6 | i | i | 43.5 | i | nt | i | i
COc1ccc(Br)cc1CN(C)CC(=O)Nc1c(Cl)ccc(C)c1Cl | 8.1 | i | i | nt | nt | nt | i | i
CO[C@H]1CN(C)C(=O)c2cc(NS(=O)(=O)CC(F)(F)F)ccc2OC[C@H](C)N(CC2CCCCC2)C[C@@H]1C | nt | nt | nt | i | i | i | nt | nt
Cc1ccc(OCc2nc3ccccc3[nH]2)cc1 | 14 | i | i | i | i | i | 10 | 8.2
COc1ccccc1NC(=O)c1ccc(C(=O)Nc2ccccc2OC)nc1 | i | i | i | i | i | i | nt | nt
CC(C)CSC1=NSC2=NC(=O)/C(=C\c3cccs3)C(=N)N12 | 9.5 | i | i | nt | nt | nt | i | 5.3
CCOC(=O)c1sc(=NC(=O)COc2ccccc2)n(C)c1C | i | i | i | i | i | i | nt | nt
O=C1Cc2c([nH]c3ccc([N+](=O)[O-])cc23)-c2ccccc2N1 | 13 | i | i | nt | i | i | 11 | i
CCS(=O)(=O)N1Cc2ccccc2CC1C(=O)Nc1ccc(OC)cc1 (stereo not drawn) | i | i | i | nt | i | i | nt | nt
Nc1c(C(=O)Nc2ccc(F)cc2)sc(=S)n1-c1ccccc1F | 8.4 | i | i | 53.9 | i | i | i | i
Cc1ccccc1N=Nc1c(C)[nH]n(C(N)=S)c1=O | 14 | i | i | i | i | i | i | i
C[C@@H]1CN([C@H](C)CO)C(=O)c2cc(NS(=O)(=O)c3ccc(F)cc3)ccc2O[C@H]1CN(C)S(=O)(=O)c1cccs1 | nt | nt | nt | i | i | i | nt | nt
O=C(O)/C=C/C(=O)c1ccc2c(c1)CCc1ccccc1-2 | 10.9 | i | i | 43.9 | i | i | i | 6.5
COc1ccc(-c2cc(COc3ccccc3)on2)cc1 | 8.4 | i | i | nt | i | i | i | 7.2
COc1cc2c3nnc(-c4ccccc4)c-3cn(Cc3ccccc3F)c2cc1OC | 9.9 | nt | i | nt | nt | nt | 17.6 | i
COc1ccc(/C=C/c2nc(S(=O)(=O)c3ccccc3)c(N(C)C)o2)cc1 | 9.6 | i | i | i | i | i | i | i
CCC(C)(C)C1CCC2(CC1)NC(=O)N(CC(=O)NCCc1c[nH]c3ccccc13)C2=O (stereo not drawn) | 8.1 | i | i | i | i | i | i | i
O=C(Nc1ccccc1NC(=O)c1ccco1)c1ccccc1 | i | i | i | i | i | i | nt | nt
CCOc1nc(NCCO)nc(Nc2ccccc2F)n1 | i | i | i | nt | i | i | nt | nt
CN1CCN(C(=O)c2cc3ccccc3[nH]2)CC1 | i | i | i | i | i | i | nt | nt
CCOc1ccc(-c2c(=O)n(OCc3ccccn3)c3ccccc3[n+]2[O-])cc1 | i | i | i | i | nt | nt | nt | nt
O=C(NCC1CC1)[C@H]1[C@H](CO)[C@H]2Cn3c(ccc(-c4ccc(F)cc4)c3=O)[C@@H]1N2 | nt | nt | nt | i | i | i | nt | nt
